Screening results from PubChem BioAssay.
Compounds with a hit are over-represented: about 2.4% of the library has one in this group of screens.
D2 PAM-1 = positively modulates the human D2 dopamine receptor allosterically. P14416. HEK293 T-REx D2, calcium flux, EC20 dopamine potentiation. potentiation, % at 10 µM. actives 0.34% (n = 340,000);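 active = potentiation over 3 SD above the plate norm, cut at about 30% in these data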; also: 0% is about no effect
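Primary screen. Calcium kinetics in induced HEK293 T-REx D2 cells: compound pre-addition 180 s, EC20 dopamine, 180 s more.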
D2 ag-1 = human D2 receptor agonism in beta-arrestin assay; DiscoveRx PathHunter D2 beta-arrestin, luminescence, 90 min; 100% = 57 uM dopamine signal; activation, % (test concentration not listed); actives 0.084% (n = 360,000); P14416; in the data active = activation above about 40%; inconclusive = between about 15% and that limit
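Agonist mode: compounds alone added to overnight-plated D2 PathHunter cells for 90 min at 37 C, with 57 uM final dopamine (EC100) defining full response. Beta-arrestin recruitment detected by chemiluminescent reagent, read after 1 h at ambient temperature.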
D2 antagonist = D2 dopamine receptor (human) antagonism. HEK293 TREx D2 cells, calcium flux, dopamine EC80. inhibition, % at 10 µM. actives 2% (n = 340,000). P14416; in the data active = inhibition above about 30%; inactive = below that, where a call was filed; also: 0% is about no effect
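Inhibition of EC80 dopamine-driven calcium flux, recorded kinetically, defines activity here; cells are a tetracycline-induced HEK293 T-REx line expressing force-coupled D2.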
D2 PAM-2 = positive allosteric modulators of human D2 dopamine receptor; P14416; DiscoveRx D2 beta-arrestin cells, luminescence, 90 min; 100% = 57 uM dopamine signal; potentiation, % (concentration not given with the values); actives 0.23% (n = 360,000); in the data active = potentiation above about 50%; inconclusive = mostly about 30% to 49%
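PathHunter D2 cells, attached overnight at 37 deg C, received compound in DMSO plus dopamine at EC20 (50 nM final) for 90 min at 37 deg C. Beta-arrestin recruitment was read as luminescence after 1 h with detection reagent at ambient temperature.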
D2 ag-2 = D2 dopamine receptor (human) agonism; HEK293 T-REx D2 cells, calcium flux agonist mode; activation, % at 2 µM; actives 0.53% (n = 340,000); AID 485358;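 active = activation over 3 SD above normal in the single-dose calcium agonist read, cut at about 30% in these data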; also: 0% is about no effect
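Tetracycline-induced HEK293 Trex cells with D2 receptor force-coupled to calcium signaling, plated overnight at 30 C and loaded with no-wash calcium dye. Calcium flux read kinetically for 180 s after compound addition; responses flag agonists.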
D3 arrestin ag = confirmation of human D3 dopamine receptor agonists, beta-arrestin; Potency, µM (doses to about 76.9 µM), inactives show at the highest dose activation, actives largely listed as activators; actives 4% (n = 2,300); shares compounds with D2 ag-2; DiscoveRx D3 beta-arrestin cells, luminescence, 90 min; AID 720506;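 also: potency is read from the fitted curve at half-maximal effect; 100% = dopamine control response; nearly all actives have a fitted effect of over 70% in size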
Target sequence (P35462 whole entry, looked up): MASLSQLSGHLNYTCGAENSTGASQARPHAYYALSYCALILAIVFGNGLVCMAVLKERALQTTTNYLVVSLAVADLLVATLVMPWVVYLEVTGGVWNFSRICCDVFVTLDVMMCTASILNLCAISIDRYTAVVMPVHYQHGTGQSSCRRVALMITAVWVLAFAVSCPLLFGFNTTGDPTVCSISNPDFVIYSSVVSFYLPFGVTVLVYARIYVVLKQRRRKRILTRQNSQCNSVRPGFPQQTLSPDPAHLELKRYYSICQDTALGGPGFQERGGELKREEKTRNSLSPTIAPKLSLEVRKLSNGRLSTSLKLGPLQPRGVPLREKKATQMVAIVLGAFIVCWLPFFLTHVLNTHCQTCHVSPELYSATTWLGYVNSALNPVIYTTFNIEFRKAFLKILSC
D2 ag-3 = D2 receptor agonism, beta-arrestin counterscreen; shares compounds with D2 ag-2; DiscoveRx PathHunter D2 beta-arrestin, luminescence, 90 min; response scale: percent relative to full dopamine signal; actives 5.9% (n = 2,300); Potency, µM (top dose mostly 76.9 µM), for the others: top-dose activation, actives largely listed as activators; also: potency is read from the fitted curve at half-maximal effect; % of control where 0% means no effect; nearly all actives have a fitted effect of over 70% in size
Active calls of the source: *; ? = inconclusive; nt = no result given. Unless noted, calls follow the shape of the dose curve; as a rule, active = well fitted activation curve with a large enough effect; inconclusive = small, poorly fitted or top-dose-only effect; inactive = flat fitted curve, though single readings scatter.

SMILES	D2 PAM-1	D2 ag-1	D2 antagonist	D2 PAM-2	D2 ag-2	D3 arrestin ag	D2 ag-3
CCNCC(O)c1cccc(O)c1 (centres undefined)	-15.0	-3.1	32.3*	3.3	36.3*	?	?
Cc1cccc(-n2c(/C=C/c3c[nH]c4ccccc34)nc3ccccc3c2=O)c1	4.3	nt	nt	nt	nt	nt	nt
COc1ccccc1N1CCN(Cc2ccccc2F)CC1	-27.0	-0.8	80.6*	5.0	6.2	nt	nt
COC(COC(N)=O)C1=C(N2CC2)C(=O)C(C)=C(N2CC2)C1=O (centres undefined)	nt	?	nt	72.2*	nt	nt	nt
C[C@H](NC(=O)CCC(=O)N1C[C@H]2C[C@H](C1)c1cccc(=O)n1C2)c1ccccc1	-6.2	1.9	16.9	4.8	0.3	nt	nt
COc1ccc(OC)c(NC(=O)Cn2cc(C(=O)c3ccccc3F)c3ccccc32)c1	-5.7	nt	nt	nt	0.1	nt	nt
CCOc1ccc(CN(CCc2ccc3c(c2)OCO3)Cc2ccc(CC)cc2)cc1	0.2	nt	nt	nt	3.9	nt	nt
COc1cc(C(c2c(O)c3ccccc3oc2=O)c2c(C)n(C)n(-c3ccccc3)c2=O)ccc1OCC(=O)O (centres undefined)	-0.6	nt	nt	nt	-0.2	nt	nt
O=[N+]([O-])c1cccc2c([N+](=O)[O-])cccc12	-3.9	1.6	4.6	2.2	-0.6	3.0%	1.0%
O=C(NCc1ccc(C(=O)N2CCC3(CC2)OCCO3)cc1)c1ccc2c(c1)OCO2	5.0	-2.4	-22.3	-7.0	0.1	nt	nt
CSc1ccc(C(=O)C2CCCN(C)C2)cc1 (centres undefined)	-10.6	0.6	1.3	-12.2	-0.3	nt	nt
CCn1ccnc1CN1CCCC(C(=O)c2ccc(SC)cc2)C1 (centres undefined)	17.7	-7.7	-16.5	-18.3	0.1	nt	nt
Clc1ccccc1CN1CCN(c2cccc3[nH]ccc23)CC1	nt	5.0	nt	-6.1	nt	-8.2%	1.5%
O=S1(=O)N(Cc2ccccc2Cl)CCCN1Cc1ccccc1Cl	5.8	nt	nt	nt	0.4	nt	nt
Cc1cccc(OCC(=O)N2CCN(Cc3cc(=O)n4nc(-c5ccccc5Cl)sc4n3)CC2)c1	8.7	nt	nt	nt	-0.1	nt	nt
Cc1ccc(S(=O)(=O)N2CCCCC2)cc1NC(=O)CN1CC=C(c2ccccc2)CC1	-6.2	-4.5	4.4	-10.7	0.2	nt	nt
Cc1cc(OCC(=O)N2CCN(CCc3ccncc3)CC2)ccc1Cl	0.6	nt	nt	nt	1.3	nt	nt
C=C[C@@H]1C2=CCOC(=O)C2=CO[C@H]1O[C@@H]1O[C@H](CO)[C@@H](O)[C@H](O)[C@H]1O	13.1	-0.1	6.8	4.0	0.3	-6.7%	-1.2%
N#Cc1cc2c(nc1SCC(=O)Nc1ccc(Cl)c(C(F)(F)F)c1)C1CCN2CC1	18.2	nt	nt	nt	0.6	nt	nt
NCCCN1CCN(c2ccccc2)CC1	8.4	?	95.3*	15.1	-0.8	13.7%	16.2%
O=C(Nc1ccc(OC(F)(F)F)cc1)c1cccn(Cc2ccccc2Cl)c1=O	-0.9	nt	nt	nt	4.0	nt	nt
Cc1cc(C)cc(-n2c(=O)[nH]c3ccccc3c2=O)c1	2.3	nt	nt	nt	0.9	nt	nt
CCN(C(=O)CN1CC=C(c2ccccc2)CC1)c1c(N)n(Cc2ccccc2)c(=O)[nH]c1=O	-7.5	-2.3	-12.6	-9.0	10.8	-12.0%	2.4%
O=C1NC(=S)N(c2ccc(Cl)cc2)C(=O)/C1=C/N1CCN(C(=O)c2ccco2)CC1	-9.3	0.9	5.0	-13.4	26.1	-5.9%	3.5%
COc1ccc(C(=O)N2CCCC2=O)cc1	4.8	-4.3	39.8*	-6.3	1.4	nt	nt
CCCCC1(CN2CCCC2=O)C(=O)NC(=O)NC1=O	0.6	-0.7	44.6*	-4.4	0.2	nt	nt
